From PubChem BioAssay AID2284353 (EPA ToxCast)
Records with an inconclusive call do not appear. Calls of active or inactive are those of the source. How the source made its calls: active means hit-call score of the fitted dose curve at least 0.9, where 1 is the maximum; inconclusive means response in the unintended direction; inactive means score below 0.9.

What follows are compounds tested on Japanese medaka Peroxisome Proliferator-activated Receptor gamma (PPARg), gene 100304459 (assay: ATG_jmPPARg_EcoTox2: Attagene TRANS-FACTORIAL EcoTox-2 HepG2 Assay for Japanese medaka Peroxisome Proliferator-activated Receptor gamma (PPARg)).
Method: ATG_EcoTox2 is a cell-based, multiplexed assay created by modifying the existing Attagene TRANS-FACTORIAL system to include a panel of nuclear receptors from some or all the following species: human (Homo sapiens), african clawed frog (Xenopus laevis), rainbow trout (Oncorhynchus mykiss), japanese medaka (Oryzias latipes), and zebrafish (Danio rerio). The ECOTOX2-FACTORIAL format uses HepG2, a human liver cell line, with measurements taken at 24 hours after chemical dosing in a 24-well plate. ATG_jmPPARg_EcoTox2 is one of 29 assay components calculated in the ATG_EcoTox2 assay. It is designed to make measurements of mRNA induction, a form of inducible reporter, as detected with fluorescence intensity signals by Reverse transcription polymerase chain reaction (RT-PCR) and Capillary electrophoresis technology.The assay endpoint ATG_jmPPARg_EcoTox2 was analyzed in the positive analysis fitting direction relative to DMSO as the negative control and baseline of activity. Using a type of inducible reporter, measures of mRNA for gain-of-signal activity can be used to understand the reporter gene at the transcription factor-level as they relate to the gene PPARg. Furthermore, this assay endpoint can be referred to as a primary readout, because this assay has produced multiple assay endpoints where this one serves a reporter gene function. To generalize the intended target to other relatable targets, this assay endpoint is annotated to the nuclear receptor intended target family, where the subfamily is non-steroidal.
Human liver HepG2 cells are transiently transfected with multiple reporter transcription units (MRTUs) in 6-well plates using FuGene 6 reagent (Roche; 3 ml FuGene/1 mg DNA). The MRTU constructs are regulated by a cis-regulating element (promoter). Each RTU expresses a GAL4-UAS that regulates the transcription of a nearby target reporter gene sequence. A major difference between the CIS and TRANS system is that in CIS activities of endogenous TFs are measured, whereas the TRANS assay evaluates changes in activities of exogenous, chimeric NR-Gal4 proteins. […] At the end of 24 hour incubation, total RNA was isolated using TriZol reagent (Invitrogen). The isolated RNA is then reverse-transcribed using oligo(dT) primer and Mo-MLV reverse transcriptase (Invitrogen) with DNAse I (Ambion) treatment for 30 min. The one-tenth of the produced cDNA was amplified by PCR using Taq DNA polymerase (Invitrogen) and two reporter sequence-specific primers. The PCR products were fluorescently labeled by primer extension with 6-arboxyfluorescein (6-FAM) 5'-labeled reporter sequence-specific primer (2 min at 95 C, 20 s at 68 C and 10 min at 72 C) and these products were digested with 5U of HpaI (New England Biolabs) for 2h at 37 C. The fragments were purified using Qiaquick PCR columns (Qiagen), analyzed on an ABI 3130xL genetic analyzer (Applied Biosystems) with peak positions identified by using a set of X-rhodamine (ROX)-labeled MapMarker1000 molecular weight standards (BioVentures). The raw capillary electrophoresis data was processed using Attagraph software (Attagene).

Question: Which outcome does the source give for Cc1c(C)c2c(c(C)c1O)CCC(C)(COc1ccc(CC3SC(=O)NC3=O)cc1)O2 (stereo not drawn) here?
Answer: Its outcome is “inactive”.

Question: With CC(c1cc2ccccc2s1)N(O)C(N)=O (stereo not drawn) as the compound, how does the outcome read?
Answer: Its outcome is “inactive”.

Question: How did the AC50 turn out when C=C(c1ccc(C(=O)O)cc1)c1cc2c(cc1C)C(C)(C)CCC2(C)C was run?
Answer: Its AC50 is 5.55 µM (active).

Question: Which outcome does the source give for Cc1ccc(C)c(OCCCC(C)(C)C(=O)O)c1 here?
Answer: The outcome was “inactive”.

Question: CC(C)OC(=O)C(C)(C)Oc1ccc(C(=O)c2ccc(Cl)cc2)cc1 was tested. Which outcome did it give?
Answer: The outcome was “inactive”.

Question: How did the outcome turn out when CN(CCOc1ccc(CC2SC(=O)NC2=O)cc1)c1ccccn1 (stereo not drawn) was run?
Answer: The outcome was “inactive”.

Question: For C[C@]12C=CC(=O)C=C1CC[C@@H]1[C@@H]2C(=O)C[C@@]2(C)[C@H]1CC[C@]2(O)C(=O)CO, which outcome is on record?
Answer: The outcome was “inactive”.

Question: For Cc1nc(-c2ccc(C(F)(F)F)cc2)sc1C(=O)NCc1ccc(OC(C)(C)C(=O)O)cc1, which AC50 is on record?
Answer: The AC50 was 20.9 µM (active).
